# Screens: PubChem, National Center for Advancing Translational Sciences (NCATS)
# Shown are actives, neighbours in structure and some others; about 2.7% of the full set was active somewhere.
# ALOX12 inh: inhibitors of human 12S-lipoxygenase ALOX12; P18054; purified 12hLO, xylenol orange hydroperoxide absorbance; Potency, µM (series often up to 108 µM), for the others: at the top dose activity change, negative = inhibition, most hits filed as inhibitors; actives 1.1% (n = 580,000); also: potency is read from the fitted curve at half-maximal effect; % is scaled to controls: 0 for no effect and ±100 for the full control effect
#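 Hydroperoxide product was detected by ferrous iron/xylenol orange as the 573 to 405 nm absorbance ratio. Arachidonic acid at 40 uM (final) was turned over for 30 min at room temperature by 150 nM human 12hLO, pH 7.0 Hepes buffer, after 15 min compound preincubation.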
# A549 viability: A549 cytotoxicity, counter-screen for Nrf2 inhibitors; AID 504648; A549 ARE-Fluc cells, CellTiter-Fluor viability, 18-24 h; Potency, µM (highest dose often 46 µM), inactives show at the highest dose activity change, negative = cytotoxicity, actives largely listed as inhibitors; actives 0.16% (n = 390,000); also: potency is read from the fitted curve at half-maximal effect; % is scaled to controls: 0 for no effect and ±100 for the full control effect
#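 Cytotoxicity counterscreen: CellTiter-Fluor fluorescence was measured in A549 ARE_Fluc cells after 18-24 h of compound exposure in a concentration series. The subsequent BugLite luminescent read reports ARE-luciferase activity.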
# mIDH1 inhibitor: inhibitors of human mutant IDH1 R132H; O75874; IDH1-R132H enzyme, NADPH consumption, diaphorase/resazurin fluorescence; Potency, µM (series often up to 76.6 µM), inactives show top-dose activity change, negative = inhibition, usual class: inhibitors; actives 0.093% (n = 390,000); also: potency is read from the fitted curve at half-maximal effect; % is scaled to controls: 0 for no effect and ±100 for the full control effect; nearly all actives have a fitted effect of over 65% in size
# Target sequence (O75874 whole entry R132H, stated change not applied): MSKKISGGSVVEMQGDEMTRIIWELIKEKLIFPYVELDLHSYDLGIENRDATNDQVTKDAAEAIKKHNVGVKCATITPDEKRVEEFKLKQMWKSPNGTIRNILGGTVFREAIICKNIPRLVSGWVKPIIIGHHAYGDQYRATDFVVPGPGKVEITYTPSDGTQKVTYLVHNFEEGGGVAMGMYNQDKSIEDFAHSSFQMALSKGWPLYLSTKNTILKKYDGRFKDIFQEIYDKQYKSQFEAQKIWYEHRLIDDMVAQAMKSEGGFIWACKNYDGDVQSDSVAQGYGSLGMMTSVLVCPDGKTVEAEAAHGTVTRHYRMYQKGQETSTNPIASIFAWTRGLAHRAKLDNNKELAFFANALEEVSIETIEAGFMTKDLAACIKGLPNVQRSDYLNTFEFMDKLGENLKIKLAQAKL
#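 IDH1-R132H (0.5 ug/mL) preincubated 30 min with compound, then NADPH (0.016 mM) and alpha-KG (2 mM) added; 80 min at RT, pH 7.5. Remaining NADPH coupled via diaphorase/resazurin to fluorescence (540/590 nm); concentration-response curves normalized to no-enzyme control.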
# Nrf2 block: Nrf2 pathway inhibition; actives 2.1% (n = 360,000); Potency, µM (top dose mostly 46 µM), for inactives: top-dose activity change, negative = inhibition, most hits filed as inhibitors; A549 ARE-Fluc reporter, luciferase luminescence, 18-24 h; also: potency is read from the fitted curve at half-maximal effect; % is scaled to controls: 0 for no effect and ±100 for the full control effect; nearly all actives have a fitted effect of over 60% in size
#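 Concentration-response testing used A549 ARE_Fluc cells at 5000 cells/well. Following an 18-24 h compound incubation, viability was read by fluorescence (Ex 405/Em 525) and luciferase output by luminescence.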
# LDHA block: blocks human lactate dehydrogenase A; activity change, % (values are at about 110 or 230 µM); actives 0.15% (n = 480,000); purified LDHA, NADH/diaphorase-resazurin fluorescence; hits give low values; P00338; in the data active = activity change below about -30%; inconclusive = mostly about -25% to -30%;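 also: plate controls were DMSO wells for no effect and wells without enzyme for full effect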
#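 LDH5 2 nM; NADH 0.06 mM, pyruvate 0.2 mM; 200 mM Tris pH 7.4, EDTA, Tween-20; 5 min RT. Detection: diaphorase 0.133 mg/mL + resazurin 37 µM, fluorescence ex540/em590 at 0 and 20 min; normalized to enzyme-free and DMSO wells.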
# Nrf2 ARE act: activators of Nrf2 (ARE) signaling; AID 624171; Potency, µM (doses to about 46.1 µM), for the others: at the top dose activation, usual class: activators; actives 0.31% (n = 410,000); AREc32 ARE-luciferase reporter (MCF7-derived line), luminescence, 24 h; also: potency is read from the fitted curve at half-maximal effect; % of control where 0% means no effect; nearly all actives have a fitted effect of over 65% in size
#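 Nrf2 activation is followed as ARE-luciferase induction in the AREc32 line after one day of compound treatment; luminescence is read with Steady-Glo.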
# * marks the source's active call; other numbers are inactive results; i = inactive; ? = inconclusive; . = no result shown; ! = not active in a repeat; [ ] = dose if it differs, or a comment. Unless noted, calls follow the shape of the dose curve; as a rule, active = well fitted curve in the direction sought with a large enough effect; inconclusive = small, poorly fitted or top-dose-only effect, or another doubt; inactive = no such curve, though single readings can be large; an effect the other way counts as inactive or inconclusive.
SMILES,ALOX12 inh,A549 viability,mIDH1 inhibitor,Nrf2 block,LDHA block,Nrf2 ARE act
CC(OC(=O)/C=C/c1ccco1)C(=O)NC1CCCCC1C (centres undefined),-2%,-7%,-17%,13µM*,-2,0%
CCc1c(C)sc(NC(=O)C2CCC2)c1C#N,13µM*,.,.,.,2,.
O=c1c(-c2ccco2)nc2ccccc2n1C(c1ccccc1)c1nc2ccccc2[nH]1 (centres undefined),18µM*,.,.,.,-1,.
NC(=S)n1[nH]c(-c2ccc([N+](=O)[O-])cc2)c(N=Nc2ccc(Cl)cc2)c1=O,.,?,-9%,5.2µM*,-8,0%[9.22 µM]
CCCNC(=O)NCc1nc(-c2ccc(OCC)cc2)oc1C,?,.,.,.,7,.
CCCCc1c(C)nc2c(-c3ccc(OC)cc3)c(C)[nH]n2c1=O,-1%,-16%,-7%,21µM*,1,2%
COc1ccc([C@@H]2C[C@H](c3ccccc3)Oc3cc(C)cc(C)c32)cc1,1.1µM*,-1%,-9%,2%,1,0%
CC1(C)C2CC=C(/C=N/NC(=S)NCc3ccccc3)C1C2 (centres undefined),35µM*,.,.,.,-6,.
O=S(=O)(N1CC=C(c2c[nH]c3cc(F)ccc23)CC1)N1CCCCCC1,16µM*,.,.,.,13,.
C1=C(c2ccccc2)Nc2ncnn2C1c1ccccc1 (centres undefined),0%,-2%,19%,12%,-2,7.1µM*
CC(NC(=O)Nc1nnc(C(F)(F)F)s1)(C(F)(F)F)C(F)(F)F,-3%,16µM*,7%,5.2µM*,-2,0%
O=C(NC1CCN(Cc2ccc(Cl)cc2)CC1)c1cc(C2CC2)nc2ccccc12,?,.,.,.,-8,.
Cc1c(C(=O)NN2CCCCC2)nn(-c2ccc(Cl)cc2Cl)c1-c1ccc(Cl)cc1,24µM*!,.,.,.,.,.
O=C(NC1CCCc2c1cnn2-c1cc(F)cc(F)c1)c1ccncc1 (centres undefined),-27%,8%,10%,-5%,-1,-1%
COc1ccccc1NC(=O)C(C)OC(=O)c1cc2ccccc2[nH]1 (centres undefined),?,0%,-9%,21µM*,-2,9%
COc1ccc(C(=O)C(C)Cl)c(OC)c1 (centres undefined),39%,.,.,.,?,.
CN(C)c1ccc(/C=C/c2ccncc2)cc1,31%,-17%,-1%,2%,1,5%
CC(=O)c1ccc(C(=O)O)s1,16µM*,.,.,.,7,.
c1ccc2cc3n[nH]nc3cc2c1,-27%,.,.,.,5,.
CCCC1=Nc2cc(C(=O)NCCCOC(C)C)ccc2Sc2ccccc21,0%,?,-11%,8.2µM*,3,0%
Cc1cc(NC(=O)CCC(=O)N(CC(=O)NC2CCCC2)c2ccccc2)no1,-21%,7%,-2%,3%,-2,-1%
CCCNC(=O)c1ccc(CSC)o1,12%,.,.,.,9,.
COC(=O)c1ccccc1NC(=O)c1ccc(-c2nc(CSc3ccc(C)cc3)c(C)o2)cc1,?,0%,56%,?,2,-1%
Cc1nn(-c2ccccc2)c(Cl)c1C(=O)N1CCN(c2ncnc3c2cnn3-c2ccccc2)CC1,i,?,0%,21µM*,-6,-1%
Cc1ccc(-n2sc3cc(F)ccc3c2=O)c(C)c1,0.4µM*,.,-4%,.,-4,9%
SMILES,ALOX12 inh,A549 viability,mIDH1 inhibitor,Nrf2 block,LDHA block,Nrf2 ARE act
CCN(CC)S(=O)(=O)c1cc(NC(=O)C(C)OC(=O)c2[nH]c(C)c(C(C)=O)c2C)ccc1C (centres undefined),9%,-18%,3%,12µM*,2,6%
Cc1cccc(NC(=O)c2ccc(-c3nc(CSc4ccccc4)c(C)o3)cc2)c1C,-31%,0%,-2%,13µM*,-7,-1%
CCC(=O)Nc1ccc(OCc2cc(=O)n3cccc(C)c3n2)cc1,17%,.,.,.,0,.
O=C(CSc1nc2ccc(N=Cc3c4ccccc4cc4ccccc34)cc2s1)NCCc1ccccc1,0%,.,.,.,2,.
O=C(CNc1ccc(Br)cc1)N(C1CCCCC1)C1CCS(=O)(=O)C1 (centres undefined),15%,.,.,.,?,.
CN(C)C(=O)C(F)(F)C(F)(F)C(F)(F)C(F)(F)C(=O)N(C)C,-10%,.,.,.,2,.
COc1ccc(CCN2C(=O)CSC2=Nc2ccc(C(C)C)cc2)cc1OC,94%,-21%,18%,16µM*,5,3%
O=C(/C=C/Nc1ccccc1C(F)(F)F)c1ccco1,?,-1%,8%,?,2,1.8µM*
Cc1ccc2c(c1)c1c(n2CC(O)CNC2CCCCC2)CCCC1 (centres undefined),28µM*,-3%,-5%,-9%,6,-5%
COc1ccc(-c2ccc(C#N)c(SCC(=O)Nc3cc(OC)ccc3OC)n2)cc1,8%,.,.,.,-2,.
CC(NC(=O)CN1C(=O)NC(Cc2ccccc2)(Cc2ccccc2)C1=O)C12CC3CC(CC(C3)C1)C2 (centres undefined),-12%,?,5%,26µM*,-6,-1%
CN1CC(c2ccccc2Cl)C2(COc3ccccc3C2=O)C12C(=O)Nc1ccccc12 (centres undefined),-9%,-26%,2%,21µM*,4,0%
COc1ccc(C(NC(C)=O)c2cc(Cl)c3cccnc3c2O)cc1OC (centres undefined),-12%,-8%,-9%,?,22,0%
COc1ccc(CCNC(=O)/C=C\c2ccccc2)cc1OC,6%,-3%,-5%,-16%,-9,-1%
COc1cccc(C(=O)NC(C(=O)N2CCCCC2)C2CCN(C(=O)c3ccc(F)cc3)CC2)c1 (centres undefined),39%,.,.,.,.,.
O=C(O)c1ccccc1-c1ccccc1C(=O)Nc1ccc(-c2nc3cc(Cl)ccc3o2)cc1,45µM*,2%,1%,-1%,-10,8%
CCc1cc(=O)oc2cc(OCC(=O)NCc3ccncc3)ccc12,?,.,.,.,-1,.
CCOc1ccc(NC(=O)CSc2nnc(-c3ccco3)n2C)cc1,7%,-1%,2%,-2%,1,0%
Cc1ccn2c(NC3CCCC3)c(-c3cccs3)nc2c1,32µM*,6%,2%,3%,-12,3%
Cc1nc(CSc2ccccc2C(=O)N2CCCc3ccccc32)no1,-7%,.,.,.,-1,.
CC1(C)CC2(CC(c3ccccc3)Oc3cc(O)ccc32)NC(=S)N1 (centres undefined),32µM*,5%,0%,-13%,-2,0%
Cc1ccc(NC2=C(Cl)C(=O)OC2OC(=O)c2ccc(C)cc2)cc1 (centres undefined),7.9µM*,-2%,8%,-14%,-1,?
CCc1ccc(CCC(=O)N(C)Cc2cccs2)cc1,38%,.,.,.,9,.
